Tau fluor cs: counter-screen for tau fibril formation inhibitors; tau K18 P301L Alexa594 fluorescence, heparin fibrillization; Potency, µM (titrated, usually from 57.7 µM), for the others: top-dose activity change, negative = decrease; 0.93% of 280,000 active; AID 1463; note: nearly all actives have a fitted effect of over 55% in size
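Human tau K18 P301L (15 uM unlabeled, 0.24 uM Alexa 594-labeled) in 100 mM sodium acetate pH 7 with 20 uM heparin, 6 hr at 37 C. ThT 30 uM added, 1 hr ambient; Alexa 594 FP and total fluorescence read at 555/632 nm.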
ALDH1A1 block: ALDH1A1 (human) enzyme inhibition; Purified ALDH1A1, NADH fluorescence, propionaldehyde substrate; AID 1030; Potency, µM (top dose mostly 75.3 µM), without a hit: at the top dose activity, negative = inhibition, actives largely listed as inhibitors; 7.3% of 220,000 active; active = well fitted inhibition curve with a large enough effect, not every such curve was filed as active; inconclusive = small, poorly fitted or top-dose-only effect, or another doubt; inactive = no such curve, though single readings can be large or run the other way;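 note: plate controls were no enzyme wells and a reference inhibitor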
Target sequence (P00352 whole entry, looked up): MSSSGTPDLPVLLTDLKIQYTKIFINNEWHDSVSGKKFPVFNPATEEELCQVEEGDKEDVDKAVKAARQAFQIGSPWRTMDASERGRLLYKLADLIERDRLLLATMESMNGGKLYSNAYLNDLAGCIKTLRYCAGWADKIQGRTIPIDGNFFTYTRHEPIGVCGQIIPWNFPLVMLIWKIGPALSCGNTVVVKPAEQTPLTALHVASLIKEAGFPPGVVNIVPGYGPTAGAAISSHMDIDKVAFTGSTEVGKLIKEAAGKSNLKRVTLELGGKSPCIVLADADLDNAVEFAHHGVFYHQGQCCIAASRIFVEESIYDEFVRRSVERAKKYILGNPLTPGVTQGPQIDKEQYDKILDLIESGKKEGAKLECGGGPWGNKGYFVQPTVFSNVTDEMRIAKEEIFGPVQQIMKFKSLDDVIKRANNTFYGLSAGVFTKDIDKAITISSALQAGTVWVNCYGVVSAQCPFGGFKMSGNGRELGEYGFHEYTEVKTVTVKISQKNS
Tau fibril ThT: tau fibrillization inhibition (ThT binding); 2.1% of 270,000 active; recombinant tau K18 P301L (four-repeat tau fragment), heparin-induced fibrillization, ThT fluorescence; Potency, µM (highest dose often 57.4 µM), for the others: top-dose activity, negative = inhibition, most hits filed as inhibitors; note: nearly all actives have a fitted effect of over 55% in size
Target sequence (P10636 561-689 P618L limits assumed): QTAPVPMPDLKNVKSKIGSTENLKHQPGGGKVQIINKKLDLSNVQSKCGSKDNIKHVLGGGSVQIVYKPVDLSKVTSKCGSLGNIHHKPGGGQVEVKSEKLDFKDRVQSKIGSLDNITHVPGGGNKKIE
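Aggregation was driven by heparin (20 uM final) acting on recombinant tau […] bearing P301L in 100 mM sodium acetate pH 7; fibrils were detected with Thioflavin T.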
NPSR antag: blocks cAMP signaling of the human neuropeptide S receptor; Q6W5P4; CHO-NPSR cells, cAMP TR-FRET, antagonist mode; Potency, µM (series often up to 38.3 µM), for inactives: at the top dose activity change, negative = inhibition, usual class: inhibitors; 1% of 220,000 active; AID 1461; note: nearly all actives have a fitted effect of over 50% in size
HPGD block: HPGD (human) dehydrogenase inhibition; Potency, µM, for inactives: at the top dose activity change, negative = inhibition, hits mostly inhibitors; purified HPGD, NADH fluorescence kinetic, PGE2 substrate; 4.3% of 150,000 active; P15428; active = well fitted inhibition curve with a large enough effect, not every such curve was filed as active; inconclusive = small, poorly fitted or top-dose-only effect, or another doubt; inactive = no such curve, though single readings can be large or run the other way
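20 nM HPGD preincubated 15 min at room temperature with compound in 50 mM Tris-HCl pH 8, 0.01% Tween 20. Started with 1 mM NAD+ and 30 uM prostaglandin E2; NADH fluorescence (360/450 nm) read 5 times over 30-s intervals, last minus first.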
Tau fibril FP: tau fibrillization inhibition (FP) | P10636 | K18 P301L tau heparin fibrillization, Alexa594 FP, 6 h | Potency, µM (titrated, usually from 57.7 µM), without a hit: at the highest dose activity, negative = inhibition, hits mostly inhibitors | 0.39% of 280,000 active | AID 1468; note: nearly all actives have a fitted effect of over 55% in size
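Quantitative HTS format: compounds meet 15 uM recombinant K18 P301L tau and Alexa 594-tau tracer in 100 mM sodium acetate pH 7; 20 uM heparin triggers fibrillization at 37 C over 6 hr; FP gives the signal.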
Numbers without * were called inactive; ? = inconclusive; / = no result shown; ! = not active in a repeat; [ ] = remark or other dose. An excerpt weighted towards active compounds, which were near 9.5% of everything screened. Unless noted, calls come from the whole dose curve; as a rule, active = well fitted curve in the direction sought with a large enough effect; inconclusive = small, poorly fitted or top-dose-only effect, or another doubt; inactive = no such curve, though single readings can be large; an effect the other way counts as inactive or inconclusive. Unless noted, % is set by controls: 0 for no effect and ±100 for the full control effect; potency is the fitted concentration of half-maximal effect.

SMILES	Tau fluor cs	ALDH1A1 block	Tau fibril ThT	NPSR antag	HPGD block	Tau fibril FP
CCCCN(C)C(=O)c1nc2ccccn2c1CN1CCN(C(=O)c2cccs2)CC1	-1%	6.3µM*	-6%	10%	/	0%
COc1ccc(S(=O)(=O)Nc2cccc(F)c2C)cc1C(=O)N1CCOCC1	-5%	13%	-2%	5%	/	-8%
CN(C)Cc1cc(C(C)(C)C)c(O)c(C(C)(C)C)c1	-8%	?	-15%	1%[46.1 µM]	-2%	-6%
CC1CCCN(C(=O)C2CCN(CC(C)c3ccccc3)CC2)C1 (stereo unspecified)	-1%	?	-2%	2%[46.1 µM]	22µM*	-4%
CCOC(=O)c1c(-c2ccccc2)csc1NC(=O)c1ccc(N2C(=O)CCC2=O)cc1	-12%	?	0%	-3%[46.1 µM]	?	-5%
COC(=O)C1=C(C)N=C2SC(C#N)=C(N)N2C1c1ccc(OC)cc1 (stereo unspecified)	-17%	?	-7%	-19%[46.1 µM]	-18%	-9%
COC(=O)C(C)c1ccc(C(=O)c2cccs2)cc1 (stereo unspecified)	-19%	-2%	-10%	/	14µM*	-13%
COC(=O)c1cc(NC(=O)c2ccc(-c3ccc(Cl)cc3Cl)o2)cc(C(=O)OC)c1	-25%	/	-3%	/	/	?
COC(=O)[C@@H]1CC[C@H](C)[C@@H](c2ccc(C)cc2)N1C(=O)c1ccc(/C=N\O[C@@H](C)c2cn([C@H]3COC[C@H]3O)nn2)cc1	-10%[11.6 µM]	0%[13.5 µM]	-2%[11.5 µM]	/	/	?
O=C(Nn1c(O)c(C=C2N=c3ccccc3=N2)sc1=S)c1ccc(Cl)cc1	7.9µM*[quencher]	-14%	11µM*	-22%[46.1 µM]	-22%	?
O=[N+]([O-])c1ccc(Nc2nc3ccccc3s2)cc1	/	1.4µM*	/	/	-29%	/
COc1ccc(/C=N/NC(=O)c2nn(-c3ccc(C)c(C)c3)c(=O)c3ccccc23)cc1	-19%	-10%	-20%	-17%[46.1 µM]	?	-1%
Cc1ccc(S(=O)(=O)/C(C#N)=C/c2c[nH]c3ccccc23)cc1	10µM*[quencher]	8%	?	-13%[46.1 µM]	-7%	13µM*
C/C(=N\NC(=O)COc1ccccc1-c1ccccc1)c1cccnc1	-4%	14µM*	-8%	-17%	/	-2%
O=C(O)C(O)C(O)(Cc1ccc(O)cc1)C(=O)O (stereo unspecified)	-5%	-2%	-3%	/	-5%	-9%
CN(C)c1ccc(-c2nc(NCc3cccnc3)c3ccccc3n2)cc1	18µM*[quencher]	?	14µM*	/	?	-10%
CCCC(c1nnnn1Cc1ccc(F)cc1)N1CCN(C)CC1 (stereo unspecified)	-1%	-8%	-4%	1%	/	1%
CCC(SC1=N/C(=C/c2ccccc2)C(=O)N1c1ccccc1)C(=O)Nc1cc(C)on1 (stereo unspecified)	-19%	18µM*	-2%	-34%	?	-9%
CC(=O)C(C(C)=O)C1(O)C(=O)c2ccccc2C1=O	-10%	1.6µM*	2.8µM*	27%	7%	?
C=CC[n+]1c(C)csc1Nc1ccc(C(=O)O)cc1	5%	-1%	-6%	1%	/	4%
CS(=O)(=O)n1nc(-c2ccc(Cl)cc2)nc1N	-15%	3%	-13%	-7%	/	-11%
Cc1ccc2c(c1)sc1nc(=O)n(-c3ccccc3)c(=O)n12	-17%	/	-6%	4%[7.67 µM]	/	-6%
COCCCNC(=O)C1CCN(C(=O)c2ccc(-n3ccc4ccccc43)s2)CC1	-5%	/	-1%	/	/	3%
CCCCC(=O)Nc1nc(C)c(-c2csc(Nc3ccccc3OC)n2)s1	16µM*[quencher]	?	?	-29%[46.1 µM]	-18%	13%
CCCn1nnnc1SCC(=O)N1CCN(C(=O)c2ccco2)CC1	0%	?	-11%	-9%[46.1 µM]	-11%	0%
SMILES	Tau fluor cs	ALDH1A1 block	Tau fibril ThT	NPSR antag	HPGD block	Tau fibril FP
O=C(Nc1nccs1)c1ccc(Br)o1	-3%	?	-6%	-1%[46.1 µM]	25µM*	5%
CCOC(=O)N1CCN(c2cc(C)c(C(C)=O)cc2F)CC1	3%	?	?	-3%[46.1 µM]	-18%	2%
Cc1ccc(N(Cc2cccs2)C(=O)COc2ccccc2[N+](=O)[O-])cc1	-29%	/	-9%	/	/	-3%
O=C(N/N=C/c1cccnc1)c1cc(-c2cccs2)nc2ccccc12	-17%	?	11%	-3%	?	-15%
CC(=O)Nc1ccc(Nc2cc(C(C)C)nc3c(-c4ccccc4)c(C)nn23)cc1	13µM*[quencher]	/	?	?	/	?
CCOC(=O)C1CCN(c2c(NCc3ccc(C(=O)NC(C)CC)cc3)c(=O)c2=O)CC1 (stereo unspecified)	-7%	?	-5%	-4%[46.1 µM]	5µM*	-9%
Cc1cc(C)nc(SCc2ccc(C(=O)N/N=C/C3CCCCC3)cc2)n1	-6%	?	?	-2%	-17%	5%
CCCCn1c(CN2CCN(C(=O)c3ccco3)CC2)nc2c1c(=O)n(C)c(=O)n2C	-2%	22µM*	-4%	5%[46.1 µM]	-7%	-2%
Cc1ccc(C2CC2C(=O)NNC(=S)Nc2ccc(Cl)cc2)cc1 (stereo unspecified)	-1%	8.9µM*	8%	11%	?	-6%
CCc1ccc(NC(=O)C2=C(C)C(=O)OC23CCCCC3)cc1	-10%	/	7%	/	/	0%
CCc1cccc(NC(=O)CSc2nc3c(c(=O)[nH]2)CCCC3)c1	-2%	3%	3%	9%	10µM*	-5%
C=CCNc1nc(-c2sc(NC(=O)CC)nc2C)cs1	?	?	?	-7%[46.1 µM]	-22%	-2%
O=C(NC1CCCCC1)C(c1ccc2ncccc2c1)N(Cc1ccco1)C(=O)c1ccc2c(c1)OCCO2 (stereo unspecified)	5%	?	-4%	?	-12%	5%
O=S(=O)(c1ccccc1)c1nc(-c2ccc(F)cc2)oc1NCc1ccccc1	-29%	/	-2%	/	/	-11%
COC(=O)c1c(C(=O)OC)c(-c2cccc(Cl)c2)n2c1CS(=O)C2 (stereo unspecified)	0%	-8%	-3%	-10%	/	3%
COc1ccc(N2CCN(C(=O)c3ccc(C(C)(C)C)cc3)CC2)cc1	-10%	8.9µM*	-17%	-24%[46.1 µM]	-21%	13%
Cc1ccc(NC(=O)COC(=O)c2ccc([N+](=O)[O-])o2)cc1S(=O)(=O)N1CCCCC1	?	25µM*	7%	9%	/	4%
CCCCN(CC)CCCNC(=O)c1cn(C)c2ccc(S(=O)(=O)N(C)C3CCCCC3)cc2c1=O	-8%	/	-4%	/	/	-5%
COC(=O)c1ccc2c(=O)n(CC3CCCO3)c(SCC(=O)Nc3ccccc3OC)nc2c1 (stereo unspecified)	-13%	14µM*	-13%	?	-12%	4%
C#CCN(C)CCCOc1ccc(Cl)cc1Cl	-20%	5%	?	5%[46.1 µM]	14µM*	2%
CCN(CC)c1ccc(/C=N/Nc2nc3ccccc3[nH]2)c(O)c1	18µM*[quencher]	-79%	14µM*	?	?	2%
